Screening data as filed in PubChem BioAssay.
GDH-TPI counter-1: counter-screen for M. tuberculosis FBA inhibitors: GDH-TPI coupled enzymes; GDH-TPI coupled enzyme counterscreen, NADH absorbance; inhibition, % at 4.8 µM; hit rate 1.2% among 360,000; AID 588335; in the data active means inhibition above about 30%;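 further: 0% = DMSO wells and 100% = wells lacking the enzyme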
BioA inh: BioA (M. tuberculosis) enzyme inhibition; purified M. tuberculosis BioA enzyme, plate reader; inhibition, % at 9.99 µM; hit rate 0.096% among 360,000; AID 602481; in the data active means inhibition above about 40%
Rv3671c inh: inhibitors of M. tuberculosis serine protease Rv3671c; P9WHR9; inhibition, % at 5.96 µM; hit rate 0.048% among 320,000; in the data active means inhibition above about 38%;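 further: extracellular domain of Rv3671c used as enzyme; 0% = enzyme with DMSO and 100% = no enzyme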
Target sequence (P9WHR9 whole entry, looked up, the tested form may be a part): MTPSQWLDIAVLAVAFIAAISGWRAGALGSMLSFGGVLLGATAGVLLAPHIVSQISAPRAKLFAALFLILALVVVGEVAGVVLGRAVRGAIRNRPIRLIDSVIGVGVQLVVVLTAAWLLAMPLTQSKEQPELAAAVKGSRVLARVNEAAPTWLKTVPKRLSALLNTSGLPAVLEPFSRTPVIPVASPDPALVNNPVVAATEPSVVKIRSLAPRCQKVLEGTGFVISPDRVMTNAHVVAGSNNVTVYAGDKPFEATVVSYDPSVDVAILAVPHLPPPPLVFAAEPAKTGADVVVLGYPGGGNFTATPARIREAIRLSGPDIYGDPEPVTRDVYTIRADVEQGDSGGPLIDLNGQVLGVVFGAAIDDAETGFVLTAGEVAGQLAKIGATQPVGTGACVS
Mtb FBA inh: Mtb fructose-bisphosphate aldolase inhibition. P9WQA3. purified M. tuberculosis FBA, fluorescence read-out. inhibition, % at 1 µM. hit rate 2.3% among 360,000. AID 588726;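 further: 0% = vehicle and 100% = reference inhibitor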
FadD28 binding: inhibitors of Mycobacterium tuberculosis FadD28 bisubstrate binding | FadD28 bisubstrate probe binding, fluorescence polarization | inhibition, % at 12.5 µM | hit rate 0.22% among 360,000 | AID 588549; in the data active means inhibition above about 8.5%, passing the limit was not always enough
Mtb FBA confirm: Mtb FBA inhibition, confirmed; shares compounds with Mtb FBA inh; AID 651616; purified M. tuberculosis FBA, fluorescence read-out; hit rate 78% among 5,600; inhibition, % at 1 µM;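 further: 0% = vehicle wells and 100% = reference inhibitor wells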
GDH-TPI counter-2: inhibits GDH-TPI coupling enzymes, flagging Mtb FBA hits; shares compounds with Mtb FBA inh; GDH-TPI coupled enzyme counterscreen, fluorescence; inhibition, % at 1 µM; hit rate 81% among 5,600; AID 652141; in the data active means inhibition above about 10%
An asterisk follows results filed as active. A selection: hits, their analogues and other compounds. The true share with any hit is near 3%. Unless noted, no stated cut-off is given here; in the data, active means inhibition above about 27%; inactive means the rest.

Screening Cc1cc(N2CC(C)OC(C)C2)n2cc(-c3ccccc3)nc2n1 (stereo unspecified) returned GDH-TPI counter-1 6.3, BioA inh 1.6, Rv3671c inh 10.4, Mtb FBA inh 62.9*, FadD28 binding -0.2, Mtb FBA confirm active and GDH-TPI counter-2 active.
Cc1ccc(-c2cc3cccc[n+]3cc2-c2ccc(C)cc2)cc1 was read as GDH-TPI counter-1 21.1, BioA inh 5.0, Rv3671c inh -0.2, Mtb FBA inh 40.4*, FadD28 binding -3.0, Mtb FBA confirm 125.5* and GDH-TPI counter-2 97.8*.
O=C(COC(=O)c1cccs1)NCCN1C(=O)CSC1=O was read as GDH-TPI counter-1 6.8, BioA inh -0.2, Rv3671c inh 0.3, Mtb FBA inh 1.3 and FadD28 binding -1.0.
Screening O=C(C[C@H]1CC[C@@H]2[C@H](COC[C@@H](O)CN2C(=O)c2ccncc2)O1)NC1CCC1 returned BioA inh -1.1.
Cc1noc(C)c1S(=O)(=O)Nc1ccc2c(c1)C(=O)N([C@@H](C)CO)C[C@H](C)[C@H](CN(C)C(=O)Nc1ccccc1)OCCCC[C@H](C)O2 was read as BioA inh -3.1.
Screening Cc1ccc(-c2csc3nc4ccc(C(=O)NCCO)cc4c(=O)n23)cc1 returned GDH-TPI counter-1 5.1, BioA inh 0.2, Rv3671c inh -1.3, Mtb FBA inh 30.8*, FadD28 binding -2.4, Mtb FBA confirm active and GDH-TPI counter-2 active.
For COc1ccc(NC(=O)N2C[C@@H](O)COC[C@@H]3O[C@H](CC(=O)NCc4ccccc4OC)CC[C@H]32)cc1 the results were BioA inh 2.3.
For COc1ccc(CNC(=O)c2cc3ccccc3oc2=O)cc1 the results were GDH-TPI counter-1 14.7, BioA inh -0.1, Rv3671c inh -12.3, Mtb FBA inh 3.4 and FadD28 binding -0.6.
CC1Cc2ccccc2N1C(=O)COC(=O)c1ccccc1NCCO (stereo unspecified) was read as GDH-TPI counter-1 15.8, BioA inh -1.8, Rv3671c inh -1.2, Mtb FBA inh 109.3*, FadD28 binding -0.1, Mtb FBA confirm 79.9* and GDH-TPI counter-2 67.4*.
For O=C(C[C@H]1C[C@H]2c3cc(NC(=O)c4cccnc4)ccc3O[C@H]2[C@@H](CO)O1)NCc1cccc(F)c1 the results were BioA inh 4.6.
Screening COc1ccc(CNC(=O)COc2cc3c(c4oc(=O)cc(C)c24)CCC(C)(C)O3)cc1 returned GDH-TPI counter-1 21.6, BioA inh 0.1, Rv3671c inh -9.7, Mtb FBA inh 43.3*, FadD28 binding -8.0, Mtb FBA confirm active and GDH-TPI counter-2 170.9*.
For CC(C)NC(=O)N(C)C[C@H]1OCCCC[C@H](C)Oc2ccc(NC(=O)C3CCCCC3)cc2C(=O)N([C@@H](C)CO)C[C@@H]1C the results were BioA inh 1.2.
Screening CCC(C)NC(=O)CCC(=O)Nc1ccc2nc(N3CCOCC3)cc(C)c2c1 (stereo unspecified) returned GDH-TPI counter-1 21.7, BioA inh 1.5, Rv3671c inh -0.1, Mtb FBA inh 77.1*, FadD28 binding 0.6, Mtb FBA confirm 2.8 and GDH-TPI counter-2 -3.1.
For C[C@@H]1CCCCO[C@H](CN(C)S(=O)(=O)c2cccs2)[C@H](C)CN([C@H](C)CO)C(=O)c2cc(NC(=O)Cc3ccccc3)ccc2O1 the results were BioA inh -2.2.
COc1ccc(C(=O)N/N=C(\c2ccccc2)c2ccccn2)cc1 was read as GDH-TPI counter-1 17.1, BioA inh -1.7, Rv3671c inh 6.7, Mtb FBA inh 49.4*, FadD28 binding 2.1, Mtb FBA confirm 147.2* and GDH-TPI counter-2 115.5*.
For Clc1ccccc1Nc1nnc(-c2ccncc2)s1 the results were GDH-TPI counter-1 17.3, Rv3671c inh -6.9, Mtb FBA inh 1.7 and FadD28 binding -2.9.
`Cn1c(=O)c2cc(NC(=S)NC3CCCCC3)ccc2n1-c1ccccc1` gave GDH-TPI counter-1 1.3, BioA inh 4.2, Mtb FBA inh 42.0*, FadD28 binding -1.6, Mtb FBA confirm 76.3* and GDH-TPI counter-2 81.0*.
For c1ccc(Nc2ccc(-n3ccnc3)nn2)cc1 the results were GDH-TPI counter-1 5.3, Rv3671c inh 4.8, Mtb FBA inh 69.0*, FadD28 binding -3.8, Mtb FBA confirm 126.9* and GDH-TPI counter-2 139.8*.
`Cc1cccc(S(=O)(=O)N[C@H]2CC[C@H](CCNC(=O)Nc3cc(F)ccc3F)O[C@@H]2CO)c1` gave BioA inh -4.1.
CCOc1ccccc1C(=O)Oc1ccc2ccc(=O)oc2c1 was read as GDH-TPI counter-1 -8.6, BioA inh 0.0, Rv3671c inh -5.7, Mtb FBA inh 66.2*, FadD28 binding -2.8, Mtb FBA confirm 83.3* and GDH-TPI counter-2 81.1*.
For NC(=O)COc1ccc(NS(=O)(=O)Cc2ccccc2)cc1 the results were GDH-TPI counter-1 3.2, BioA inh 2.5, Rv3671c inh 0.9, Mtb FBA inh 1.0 and FadD28 binding -3.0.
O=c1[nH]c2cc3c(cc2cc1CN(Cc1ccc2c(c1)OCO2)Cc1nnnn1CC1CCCO1)OCO3 (stereo unspecified) was read as GDH-TPI counter-1 23.8, BioA inh -0.4, Rv3671c inh -8.0, Mtb FBA inh 39.7*, FadD28 binding -0.6, Mtb FBA confirm 46.6* and GDH-TPI counter-2 39.6*.
For c1ccc(-c2nc3ccccc3o2)nc1 the results were GDH-TPI counter-1 -4.8, BioA inh -1.6, Rv3671c inh 5.5, Mtb FBA inh 29.1*, FadD28 binding -2.8, Mtb FBA confirm 6.9 and GDH-TPI counter-2 1.2.
For Cc1nc2nc(COc3ccccc3)nn2c(C)c1Cl the results were GDH-TPI counter-1 4.8, BioA inh -0.7, Rv3671c inh 2.1, Mtb FBA inh 38.7*, FadD28 binding 0.1, Mtb FBA confirm active and GDH-TPI counter-2 188.5*.
For COc1ccc2oc(=N)c(C(=O)NCc3ccccc3)cc2c1 the results were GDH-TPI counter-1 3.1, BioA inh -2.2, Mtb FBA inh 13.9 and FadD28 binding -2.5.
`CCOc1ccc(CNC(=O)c2ccc3c(c2)N(CC)CCS3)cc1` gave GDH-TPI counter-1 6.2, BioA inh -0.1, Rv3671c inh 2.2, Mtb FBA inh 70.9*, FadD28 binding -1.5, Mtb FBA confirm 122.3* and GDH-TPI counter-2 88.2*.
COc1ccc(-n2cc(CNC3CCN(C)CC3)c(-c3cccc(F)c3)n2)cc1 was read as GDH-TPI counter-1 13.4, Rv3671c inh -12.9, Mtb FBA inh 63.5*, FadD28 binding -2.2, Mtb FBA confirm 189.5* and GDH-TPI counter-2 161.8*.
Screening CC(NC(=O)C1=CC=CN2CCS(=O)(=O)N=C12)c1ccc(Cl)cc1Cl (stereo unspecified) returned GDH-TPI counter-1 1.0, BioA inh 5.1, Rv3671c inh -2.4, Mtb FBA inh 28.9*, FadD28 binding -1.4, Mtb FBA confirm 125.5* and GDH-TPI counter-2 94.7*.
COc1cc(C=NNC(=O)c2ccccc2-n2cccc2)ccc1O was read as GDH-TPI counter-1 19.3, BioA inh -1.0, Rv3671c inh 13.4, Mtb FBA inh 3.1 and FadD28 binding -2.6.
